Consider eleven compounds from PubChem BioAssay.

The subject of assay [1] is Plasmodium falciparum Sir2 (PF13_0152, Sir2A). Put plainly: pfSir2 binders on small-molecule microarrays, primary screen, biochemical, small-molecule microarray, 635 nm fluorescence (AID 1098).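 Note: score merges spot fluorescence intensity with its signal-to-noise ratio.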 Conditions: small-molecule microarray binding, fluorescence 635 nm; higher = more signal.
Assay [2] can be described thus: small-molecule microarray binders of probe aDKK1, primary screen, biochemical, biotinylated probe, 635/667 nm fluorescence (AID 1099).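 Note: score merges 667nm spot fluorescence with signal to noise across triplicate slides; reference of the scale not given here.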 The following applies: higher = more signal.
Assay [3] can be described thus: small-molecule microarray binders of probe aCHRDL2, primary screen, biochemical, biotinylated probe, 635/667 nm fluorescence (AID 1100). Conditions: higher = more signal.
A short description of assay [4]: splicing luciferase reporter signal modulators, primary screen, spliceosome inhibition project, cell-based, HEK293, splice +/- reporter (AID 1101).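 Note: HEK293 cells carrying a splicing-competent luciferase reporter gene; test concentration not given here.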 The following applies: luminescence, 24 h, higher = more signal, called active from +8 up or from −8 down.
For assay [5], the target named is Fibroblast growth factor 10 (Homo sapiens) (UniProt O15520). In words: FGF10 binders on small-molecule microarrays, primary screen, biochemical, small-molecule microarray, 635 nm fluorescence (AID 1102). The following applies: FGF10 binding, fluorescence 635 nm, higher = more signal.
Assay [6] relates to glycogen synthase kinase-3 (GSK3A per assay name; protocol says GSK3B). In words: GSK3 binders on small-molecule microarrays, primary screen, biochemical, small-molecule microarray, 635 nm fluorescence, GSK3A (AID 1103). Note: the record names both GSK3A and GSK3B. The following applies: small-molecule microarray binding, fluorescence 635 nm; higher = more signal.
Assay [7] addresses Epidermal growth factor receptor (Homo sapiens) (UniProt P00533). Put plainly: EGFR binders on small-molecule microarrays, primary screen, biochemical, small-molecule microarray, 635 nm fluorescence (AID 1104).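 Note: score merges 667 nm emission intensity with spot signal to noise over triplicate slides.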 Conditions: EGFR binding, higher = more signal.
Assay [8] has as its target Follistatin-related protein 3 (Homo sapiens) (UniProt O95633). In words: FSTL3 binders on small-molecule microarrays, primary screen, biochemical, small-molecule microarray, 635 nm fluorescence (AID 1105).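 Note: score merges emission near 667 nm and signal to noise per printed spot across three slides.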 The following applies: FSTL3 binding, higher = more signal.
Assay [9] concerns the target Dickkopf-related protein 1 (Homo sapiens) (UniProt O94907). In words: DKK1 binders on small-molecule microarrays, primary screen, biochemical, small-molecule microarray, 635 nm fluorescence scan (AID 1106).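 Note: score merges emission near 667 nm with signal to noise over three replicate slides.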 The following applies: DKK1 binding, higher = more signal.
Assay [10] deals with Inhibin beta A chain (activin A). In words: INHBA (activin A) binders on microarrays, primary screen, biochemical, small-molecule microarray, 635 nm fluorescence scan (AID 1107).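 Note: mouse activin A protein probed at 4.33 µg/mL on printed slides; score merges bound-protein fluorescence near 667 nm with spot signal-to-noise.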 The following applies: small-molecule microarray binding, higher = more signal.

Active and inactive are the calls of the source.

Epidermal growth factor receptor (Homo sapiens), sequence (P00533 whole entry, looked up): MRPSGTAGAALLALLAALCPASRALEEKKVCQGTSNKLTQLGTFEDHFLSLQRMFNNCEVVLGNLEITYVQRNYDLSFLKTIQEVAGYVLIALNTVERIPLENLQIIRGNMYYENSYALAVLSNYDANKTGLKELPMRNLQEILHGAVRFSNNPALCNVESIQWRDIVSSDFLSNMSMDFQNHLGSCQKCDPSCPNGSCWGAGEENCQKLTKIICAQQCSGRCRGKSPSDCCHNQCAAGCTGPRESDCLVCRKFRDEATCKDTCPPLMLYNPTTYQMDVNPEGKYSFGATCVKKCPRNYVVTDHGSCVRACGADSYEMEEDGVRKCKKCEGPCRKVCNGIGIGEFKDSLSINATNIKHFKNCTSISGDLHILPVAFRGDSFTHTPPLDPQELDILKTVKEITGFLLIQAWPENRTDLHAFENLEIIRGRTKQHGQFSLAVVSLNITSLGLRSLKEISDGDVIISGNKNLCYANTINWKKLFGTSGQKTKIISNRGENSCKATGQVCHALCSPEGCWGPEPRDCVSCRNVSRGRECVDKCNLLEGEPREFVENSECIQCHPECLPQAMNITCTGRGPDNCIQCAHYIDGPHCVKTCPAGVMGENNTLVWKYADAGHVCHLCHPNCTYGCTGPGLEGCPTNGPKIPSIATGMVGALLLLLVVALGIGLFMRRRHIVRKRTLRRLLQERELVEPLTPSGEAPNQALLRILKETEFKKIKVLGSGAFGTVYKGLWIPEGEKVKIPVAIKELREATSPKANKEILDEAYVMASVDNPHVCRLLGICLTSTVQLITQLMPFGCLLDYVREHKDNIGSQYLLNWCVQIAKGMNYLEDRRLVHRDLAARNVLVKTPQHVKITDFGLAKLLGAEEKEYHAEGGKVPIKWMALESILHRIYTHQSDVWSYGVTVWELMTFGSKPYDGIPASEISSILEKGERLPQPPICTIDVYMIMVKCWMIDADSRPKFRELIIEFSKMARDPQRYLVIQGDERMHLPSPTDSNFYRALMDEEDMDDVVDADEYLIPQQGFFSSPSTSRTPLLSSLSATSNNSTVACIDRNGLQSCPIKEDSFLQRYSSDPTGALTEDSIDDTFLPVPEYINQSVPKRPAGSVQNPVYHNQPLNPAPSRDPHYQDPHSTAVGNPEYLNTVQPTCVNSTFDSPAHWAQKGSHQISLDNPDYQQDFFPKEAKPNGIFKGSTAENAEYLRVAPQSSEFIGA
Fibroblast growth factor 10 (Homo sapiens), sequence (O15520 whole entry, looked up): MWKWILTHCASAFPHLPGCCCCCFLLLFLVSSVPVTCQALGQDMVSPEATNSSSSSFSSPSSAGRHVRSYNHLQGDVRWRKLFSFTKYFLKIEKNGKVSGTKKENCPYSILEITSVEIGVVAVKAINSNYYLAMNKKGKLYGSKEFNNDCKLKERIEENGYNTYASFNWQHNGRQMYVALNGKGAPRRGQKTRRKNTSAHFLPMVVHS
Dickkopf-related protein 1 (Homo sapiens), sequence (O94907 whole entry, looked up): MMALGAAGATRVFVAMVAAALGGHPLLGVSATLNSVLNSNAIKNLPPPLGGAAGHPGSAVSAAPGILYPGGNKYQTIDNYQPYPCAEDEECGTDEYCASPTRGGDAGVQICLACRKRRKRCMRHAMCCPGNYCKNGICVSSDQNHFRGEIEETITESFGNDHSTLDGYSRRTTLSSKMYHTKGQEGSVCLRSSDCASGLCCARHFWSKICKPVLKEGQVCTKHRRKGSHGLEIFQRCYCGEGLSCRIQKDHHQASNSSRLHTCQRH
Follistatin-related protein 3 (Homo sapiens), sequence (O95633 whole entry, looked up): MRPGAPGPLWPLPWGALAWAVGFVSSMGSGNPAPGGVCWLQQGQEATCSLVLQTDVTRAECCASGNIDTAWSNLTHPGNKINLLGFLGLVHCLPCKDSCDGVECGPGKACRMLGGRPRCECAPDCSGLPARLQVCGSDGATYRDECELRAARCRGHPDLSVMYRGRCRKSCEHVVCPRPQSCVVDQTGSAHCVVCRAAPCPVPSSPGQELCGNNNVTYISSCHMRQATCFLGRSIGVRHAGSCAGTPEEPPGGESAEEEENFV

In the case of `CCCC=C(CCC)[C@@H](NC(=O)c1ccc(C(F)(F)F)cc1)c1ccc(C(F)(F)F)cc1`, the composite z-score in assay [1] is 0.654; in assay [2], 0.73; in assay [3] it was 1.09; in assay [5] it was 0.793; in [6] it was 1.13; in assay [7], -0.254. Also, the composite z-score in [8] is 0.468; in assay [9], -0.906; in assay [10], 0.932. Further, the z-score in assay [4] is -3.17 (inactive).

With `CN(C)CCCC[C@@H]1NC(=O)[C@H]2C[C@@H](C(=O)O)[C@@H](c3ccc(O)cc3)N2C1=O`, the composite z-score in [1] was 2.03; in assay [2] it was 2.45; in assay [3] it was 1.64; in assay [5], 1.55; in assay [6], 1.44; in assay [7] it was 1.85. The composite z-score in [8] was found to be 1.53; in assay [9], 2.03; in [10], 1.98. The z-score in [4] is -1.28 (inactive).

As to `COC(=O)[C@@]1(Cc2ccccc2)[C@H]2c3cc(C(=O)N(C)C)n(Cc4ccc(C(F)(F)F)nc4)c3C[C@H]2CN1C(=O)c1ccccc1`, the composite z-score in [1] was 1.52; in assay [2] it was 1.17; in [3] it was 1.24; in [5], 1.08; in assay [6], 1.12; in assay [7], -0.405. The composite z-score was 0.885 in [8], -0.547 in assay [9] and 0.822 in [10]. For the same compound, the z-score in assay [4] was -1.16 (inactive).

Regarding `C=CC1c2cc(O)c(OC)cc2CCN1C` (stereo not given), the composite z-score was 0.21 in assay [1]; 0.416 in [2]; 0.759 in assay [3]; -0.169 in [5]; -1.24 in assay [6]; -0.534 in assay [7]. The composite z-score in assay [8] is -0.332; in [9], -0.26; in assay [10], 0.725. Further, in [4], the z-score was 0.978 (inactive).

Consider `CN(C)CCCNC(=O)[C@@]1(Cc2ccccc2I)c2ccccc2C(=O)N(C2CCCCC2)[C@H]1c1ccc(CO)cc1`, for which the composite z-score in assay [1] stood at 0.856; in assay [2] it was 1.13; in [3] it was 0.532; in assay [5], 0.269; in assay [6] it was 1.03; in assay [7] it was 0.0863. The composite z-score was 0.383 in assay [8], 0.183 in assay [9] and 1.32 in [10]. Besides, the z-score in assay [4] is -4.61 (inactive).

Consider `CC(C)=CCCC(C)=CC(O)C1C=CC2C(=O)NC(=O)C2N1Nc1ccccn1` (stereo not given), for which the composite z-score in assay [1] was 1.52; in [2], 0.0536; in [3], -0.319; in assay [5], 1.46; in assay [6], 1.29; in assay [7], 1.68. Further, the composite z-score in assay [8] worked out at 1.55; in assay [9], 1.76; in assay [10], 1.6. Besides, the z-score in [4] was -0.121 (inactive).

As for `CCCC=C(CCC)[C@@H](NC(=O)OCC(C)C)c1ccc(C(=O)OC)cc1`, the composite z-score is 0.458 in [1]; -0.315 in assay [2]; -0.411 in [3]; 0.674 in assay [5]; 0.788 in assay [6]; 0.471 in assay [7]. The composite z-score in assay [8] was 0.414; in [9], 0.85; in assay [10] it was -0.155. Besides, the z-score in assay [4] is -2.36 (inactive).

For `CC(=O)OCC1C2CC[C@H]3C(OCc4ccc(F)cc4C(F)(F)F)OC[C@]4(C)[C@H]3C2=C(CN4C(=O)OC(C)(C)C)[C@H](C)C1COC(C)=O` (stereo not given in full), the composite z-score is 0.547 in assay [1]; 0.547 in assay [2]; 1.06 in assay [3]; 0.398 in assay [5]; -0.466 in assay [6]; -1.08 in assay [7]. Moreover, the composite z-score in assay [8] was -0.925; in assay [9], -1.31; in assay [10] it was 0.838. Moreover, the z-score in [4] was -0.329 (inactive).

For `CCCc1cc2c(n1CCc1ccc(Cl)cc1)C(C)C1CN(C(=O)c3ccccc3)C(C)(C(=O)OC)C21` (stereo not given), the composite z-score in assay [1] was 0.462; in assay [2] it was 1.64; in assay [3], 1.59; in assay [5], 0.464; in assay [6], -0.014; in assay [7], -0.403. Further, the composite z-score is 0.252 in [8], -1.92 in assay [9] and 1.24 in [10]. Moreover, the z-score in assay [4] was 3.17 (inactive).

`O=C1C[C@]2(c3ccc([N+](=O)[O-])cc3)C(=O)N(C3CC3)c3cc(CO)ccc3[C@H]2N1C1CCCCC1`: the composite z-score in assay [1] was 0.389; in [2], -0.0619; in assay [3], 0.305; in assay [5] it was -0.104; in assay [6] it was 0.139; in assay [7] it was -0.0618. Besides, the composite z-score was -0.184 in assay [8], -0.198 in assay [9] and 0.847 in assay [10]. In addition, in [4], the z-score is -0.282 (inactive).

In the case of `C=C1C(=O)C=C2CN(C(=O)c3ccccc3)[C@@](Cc3ccc(OC)cc3)(C(=O)OC)[C@@H]12`, the composite z-score amounted to 1.14 in assay [1]; 1.18 in [2]; 1.18 in assay [3]; 1.38 in assay [5]; 0.681 in [6]; 0.369 in assay [7]. The composite z-score is 1.37 in [8], -0.399 in assay [9] and 0.516 in assay [10]. Moreover, the z-score in assay [4] was -2.15 (inactive).
